These results are taken from the supplement of paper PMC10849652.

About 8,800 targets were measured; listed, in parts, are those with a hit and a random draw of the rest. About 0.5% of all pairs of compound and target were hits. Values without a mark were called inactive.

What all share (assay): log2 fold change, soluble protein after heating vs DMSO (PISA); higher = thermal stabilisation; K562 lysate, 10 uM; active = over 0.2 and 3.5 SD of the protein, either way, in both replicates (recomputed)
Compound in experiment [1]: C1=CC=C(C=C1)[C@H](COC2=CC3=C(C=C2)NC(=O)N3)NC(=O)C4=CC=CN(C4=O)CC5=CC(=C(C=C5)F)F
Put shortly: (§1)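 Quantification was by TMTpro 16plex LC-MS/MS with equalised channel sums, applied to the supernatant after 21,000xg for 90 min. Samples were crude K562 extract at 1 mg/mL protein in PBS pH 7.4 with 1 mM MgCl2, treated with 10 μM compound for 30 min, heated for 3 min across 48°C-58°C, pooled and brought to 0.5% NP-40 at 4°C. Values are log-two fold changes in thermal stability relative to solvent controls, from duplicates.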

Compound in experiment [2]: CC1=C(SC2=C1C(=N[C@H](C3=NN=C(N32)C)CC(=O)N)C4=CC=C(C=C4)Cl)C
Put shortly: as §1

Compound in experiment [3]: CC1=C2C(=CC=C1)N=C(N(C2=O)C3=CC=CC=C3C)CN4C=NC5=C(N=CN=C54)N
Put shortly:
as §1

Compound in experiment [4]: Cc1sc2c(c1C)C(c1ccc(Cl)cc1)=N[C@@H](CC(=O)OC(C)(C)C)c1nnc(C)n1-2
Put shortly: as §1

Compound in experiment [5]: c1ccc([C@@H]2C[C@H]2NC2CCNCC2)cc1
In outline: as §1

Sequence of UniProt P43246 (P43246 whole entry, looked up): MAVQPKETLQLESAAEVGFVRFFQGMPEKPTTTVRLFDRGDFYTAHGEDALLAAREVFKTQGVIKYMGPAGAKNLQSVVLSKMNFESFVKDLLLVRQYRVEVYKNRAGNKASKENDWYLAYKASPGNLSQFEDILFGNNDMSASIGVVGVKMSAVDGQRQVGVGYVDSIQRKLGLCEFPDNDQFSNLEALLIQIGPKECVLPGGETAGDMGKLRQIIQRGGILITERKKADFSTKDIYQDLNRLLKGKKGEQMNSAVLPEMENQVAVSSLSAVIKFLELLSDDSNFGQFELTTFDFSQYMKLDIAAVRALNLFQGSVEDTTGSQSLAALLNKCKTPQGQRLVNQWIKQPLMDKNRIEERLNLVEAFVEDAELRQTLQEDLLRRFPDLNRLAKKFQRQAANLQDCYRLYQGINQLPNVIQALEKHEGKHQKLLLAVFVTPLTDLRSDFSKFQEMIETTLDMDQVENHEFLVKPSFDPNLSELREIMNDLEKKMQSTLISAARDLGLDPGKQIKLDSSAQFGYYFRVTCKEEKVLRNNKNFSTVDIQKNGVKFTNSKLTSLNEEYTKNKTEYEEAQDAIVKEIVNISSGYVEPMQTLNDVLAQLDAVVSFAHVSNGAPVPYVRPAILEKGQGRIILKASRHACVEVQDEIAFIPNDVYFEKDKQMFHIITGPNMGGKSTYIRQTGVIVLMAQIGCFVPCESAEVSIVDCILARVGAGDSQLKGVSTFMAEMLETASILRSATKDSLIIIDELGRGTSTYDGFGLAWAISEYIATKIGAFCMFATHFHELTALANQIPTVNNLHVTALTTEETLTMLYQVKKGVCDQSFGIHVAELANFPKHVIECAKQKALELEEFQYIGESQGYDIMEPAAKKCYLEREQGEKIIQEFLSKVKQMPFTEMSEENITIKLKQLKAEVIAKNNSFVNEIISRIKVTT
Sequence of UniProt Q9Y5N5 (Q9Y5N5 whole entry, looked up, one chain of several): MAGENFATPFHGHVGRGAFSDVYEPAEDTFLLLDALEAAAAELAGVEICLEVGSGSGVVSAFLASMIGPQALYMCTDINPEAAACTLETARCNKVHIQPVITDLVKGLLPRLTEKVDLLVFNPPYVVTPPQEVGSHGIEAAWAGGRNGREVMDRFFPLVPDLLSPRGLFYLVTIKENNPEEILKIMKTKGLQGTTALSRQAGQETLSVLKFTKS
Sequence of UniProt Q13469 (Q13469 whole entry, looked up): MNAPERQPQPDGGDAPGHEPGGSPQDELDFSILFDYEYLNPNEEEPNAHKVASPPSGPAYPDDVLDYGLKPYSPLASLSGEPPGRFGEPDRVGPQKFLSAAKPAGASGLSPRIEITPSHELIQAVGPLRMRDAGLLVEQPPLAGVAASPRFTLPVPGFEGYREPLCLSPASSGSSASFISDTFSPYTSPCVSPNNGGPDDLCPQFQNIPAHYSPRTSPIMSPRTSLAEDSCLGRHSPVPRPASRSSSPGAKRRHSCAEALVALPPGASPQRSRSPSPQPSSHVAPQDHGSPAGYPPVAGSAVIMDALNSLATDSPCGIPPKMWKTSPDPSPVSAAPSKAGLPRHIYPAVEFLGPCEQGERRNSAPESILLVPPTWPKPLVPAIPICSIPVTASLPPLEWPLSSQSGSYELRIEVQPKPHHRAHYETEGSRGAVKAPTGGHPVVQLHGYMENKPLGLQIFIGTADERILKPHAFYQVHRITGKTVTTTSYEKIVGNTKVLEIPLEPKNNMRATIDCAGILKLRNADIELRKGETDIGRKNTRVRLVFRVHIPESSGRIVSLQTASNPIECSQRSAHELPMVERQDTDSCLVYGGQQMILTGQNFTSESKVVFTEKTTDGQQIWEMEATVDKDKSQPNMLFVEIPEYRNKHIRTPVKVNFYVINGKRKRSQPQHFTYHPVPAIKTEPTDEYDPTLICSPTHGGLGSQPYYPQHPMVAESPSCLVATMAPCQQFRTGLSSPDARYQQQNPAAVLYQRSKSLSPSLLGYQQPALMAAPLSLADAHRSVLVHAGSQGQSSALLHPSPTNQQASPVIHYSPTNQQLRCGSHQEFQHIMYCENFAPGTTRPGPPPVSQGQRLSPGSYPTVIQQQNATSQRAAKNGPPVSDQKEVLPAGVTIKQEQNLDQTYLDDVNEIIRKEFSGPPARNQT
Sequence of UniProt Q9Y314 (Q9Y314 whole entry, looked up): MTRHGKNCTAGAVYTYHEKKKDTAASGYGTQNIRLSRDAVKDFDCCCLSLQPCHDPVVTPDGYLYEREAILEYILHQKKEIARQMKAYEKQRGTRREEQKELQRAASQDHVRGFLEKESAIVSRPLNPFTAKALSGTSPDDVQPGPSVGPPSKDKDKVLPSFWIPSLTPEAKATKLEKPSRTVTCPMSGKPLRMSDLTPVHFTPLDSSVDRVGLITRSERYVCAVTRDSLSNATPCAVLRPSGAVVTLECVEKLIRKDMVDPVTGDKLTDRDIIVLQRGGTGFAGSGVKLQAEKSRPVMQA
Sequence of UniProt P49116 (P49116 whole entry, looked up): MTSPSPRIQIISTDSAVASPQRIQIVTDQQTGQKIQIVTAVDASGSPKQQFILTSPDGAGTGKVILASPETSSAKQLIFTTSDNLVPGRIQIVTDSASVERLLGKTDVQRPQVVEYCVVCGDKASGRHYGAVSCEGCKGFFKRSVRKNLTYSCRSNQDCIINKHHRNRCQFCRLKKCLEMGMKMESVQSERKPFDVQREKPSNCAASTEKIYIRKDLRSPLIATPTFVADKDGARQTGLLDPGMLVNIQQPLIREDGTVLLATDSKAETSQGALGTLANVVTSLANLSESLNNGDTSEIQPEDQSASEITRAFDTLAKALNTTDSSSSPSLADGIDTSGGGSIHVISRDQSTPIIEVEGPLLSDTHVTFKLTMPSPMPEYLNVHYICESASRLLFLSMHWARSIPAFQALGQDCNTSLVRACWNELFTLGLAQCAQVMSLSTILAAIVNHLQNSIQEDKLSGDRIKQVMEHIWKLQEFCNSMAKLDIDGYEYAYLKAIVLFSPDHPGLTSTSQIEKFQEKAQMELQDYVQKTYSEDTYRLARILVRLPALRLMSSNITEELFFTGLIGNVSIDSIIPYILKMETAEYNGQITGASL
Sequence of UniProt Q8TDX7 (Q8TDX7 whole entry, looked up): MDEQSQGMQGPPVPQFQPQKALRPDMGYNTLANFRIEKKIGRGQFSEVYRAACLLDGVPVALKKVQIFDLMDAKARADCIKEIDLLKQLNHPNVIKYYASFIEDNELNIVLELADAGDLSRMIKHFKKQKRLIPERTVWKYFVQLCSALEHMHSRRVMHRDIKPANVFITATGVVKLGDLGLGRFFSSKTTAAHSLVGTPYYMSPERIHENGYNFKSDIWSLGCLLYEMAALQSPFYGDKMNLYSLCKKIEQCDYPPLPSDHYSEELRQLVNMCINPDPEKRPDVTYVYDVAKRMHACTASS
Sequence of UniProt Q9BYG3 (Q9BYG3 whole entry, looked up): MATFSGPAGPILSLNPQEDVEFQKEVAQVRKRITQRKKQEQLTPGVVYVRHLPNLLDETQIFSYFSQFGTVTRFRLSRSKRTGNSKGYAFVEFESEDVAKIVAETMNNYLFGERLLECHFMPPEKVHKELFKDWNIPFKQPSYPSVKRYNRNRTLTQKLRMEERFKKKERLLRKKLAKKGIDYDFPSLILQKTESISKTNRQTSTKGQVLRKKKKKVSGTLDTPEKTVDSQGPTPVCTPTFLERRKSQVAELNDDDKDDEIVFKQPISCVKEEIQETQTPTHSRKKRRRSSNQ
Sequence of UniProt Q9BPZ3 (Q9BPZ3 whole entry, looked up): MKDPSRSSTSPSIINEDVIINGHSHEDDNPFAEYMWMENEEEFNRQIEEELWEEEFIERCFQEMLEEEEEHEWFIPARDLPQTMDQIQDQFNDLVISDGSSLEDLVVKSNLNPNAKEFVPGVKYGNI
Sequence of UniProt Q96I59 (Q96I59 whole entry, looked up): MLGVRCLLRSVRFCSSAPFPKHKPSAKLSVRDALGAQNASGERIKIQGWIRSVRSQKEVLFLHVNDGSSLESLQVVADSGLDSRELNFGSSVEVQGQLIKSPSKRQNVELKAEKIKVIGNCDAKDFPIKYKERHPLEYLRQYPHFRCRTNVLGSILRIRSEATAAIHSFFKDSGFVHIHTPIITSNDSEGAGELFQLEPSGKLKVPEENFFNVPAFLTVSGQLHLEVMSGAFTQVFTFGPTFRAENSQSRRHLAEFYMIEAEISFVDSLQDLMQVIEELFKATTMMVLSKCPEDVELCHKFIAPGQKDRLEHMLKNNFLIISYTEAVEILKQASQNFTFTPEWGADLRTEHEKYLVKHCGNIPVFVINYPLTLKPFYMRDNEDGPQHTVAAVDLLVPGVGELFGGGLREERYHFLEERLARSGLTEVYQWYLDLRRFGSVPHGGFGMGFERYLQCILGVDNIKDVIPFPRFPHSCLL
Sequence of UniProt Q15653 (Q15653 whole entry, looked up): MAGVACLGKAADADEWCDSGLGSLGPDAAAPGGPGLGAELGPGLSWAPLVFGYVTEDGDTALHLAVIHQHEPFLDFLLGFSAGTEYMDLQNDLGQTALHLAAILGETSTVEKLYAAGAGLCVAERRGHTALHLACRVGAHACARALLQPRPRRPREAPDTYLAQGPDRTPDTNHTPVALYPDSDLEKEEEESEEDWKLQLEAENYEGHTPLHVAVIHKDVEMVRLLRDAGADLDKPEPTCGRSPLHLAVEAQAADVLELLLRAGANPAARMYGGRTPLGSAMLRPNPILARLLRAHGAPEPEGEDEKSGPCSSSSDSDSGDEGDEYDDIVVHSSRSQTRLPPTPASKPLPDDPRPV
Sequence of UniProt Q9BV86 (Q9BV86 whole entry, looked up): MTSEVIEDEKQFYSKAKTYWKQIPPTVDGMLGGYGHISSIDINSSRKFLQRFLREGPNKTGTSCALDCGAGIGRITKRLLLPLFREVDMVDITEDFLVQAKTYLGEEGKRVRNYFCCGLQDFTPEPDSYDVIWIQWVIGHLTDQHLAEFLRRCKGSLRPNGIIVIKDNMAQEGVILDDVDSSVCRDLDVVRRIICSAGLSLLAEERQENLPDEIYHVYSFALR
Sequence of UniProt Q9NZJ9 (Q9NZJ9 whole entry, looked up): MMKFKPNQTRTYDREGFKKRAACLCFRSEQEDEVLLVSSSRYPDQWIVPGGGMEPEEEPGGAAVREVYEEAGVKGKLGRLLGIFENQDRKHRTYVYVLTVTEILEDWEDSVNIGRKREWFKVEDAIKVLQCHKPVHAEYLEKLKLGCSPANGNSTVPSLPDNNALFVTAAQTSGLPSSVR

As to NEK7 (UniProt Q8TDX7), the log2 fold change in experiment [1] is 0.03; in experiment [2] it was -0.032; in experiment [3], -0.004; in experiment [4], -0.076; in experiment [5] it was 0.026.
For OGT (UniProt O15294), in that order: 0.029, 0.012, 0.016, 0.067 and 0.039.
Take PAIP2 (UniProt Q9BPZ3): the log2 fold change is -0.009 in experiment [1]; 0.042 in experiment [2]; 0.03 in experiment [3]; 0.021 in experiment [4]; 0.036 in experiment [5].
Turning to NUP98 (UniProt P52948), the log2 fold change in experiment [1] was -0.018; in experiment [2] it was -0.03; in experiment [3], 0.037; in experiment [4], 0.052; in experiment [5] it was -0.003.
In the case of MT-ND1 (UniProt P03886), the log2 fold change in experiment [1] was -0.057; in experiment [2], -0.098; in experiment [3] it was -0.055; in experiment [4] it was -0.077; in experiment [5], -0.039.
MRPS31 (UniProt Q92665): the log2 fold change is -0.019 in experiment [1]; -0.048 in experiment [2]; 0.046 in experiment [3]; 0.014 in experiment [4]; 0.014 in experiment [5].
As to NFKBIE (UniProt O00221), the log2 fold change in experiment [1] is -0.014; in experiment [2] it was -0.068; in experiment [3], 0.033; in experiment [4], 0.081; in experiment [5] it was -0.087.
As to NTMT1 (UniProt Q9BV86), the log2 fold change was -0.01 in experiment [1]; -0.036 in experiment [2]; -0.019 in experiment [3]; 0.02 in experiment [4]; 0.098 in experiment [5].
For MRPS18A isoform 2 (UniProt Q9NVS2), in that order: 0.005, -0.101, 0.054, 0.066 and 0.2.
Turning to NELFCD (UniProt Q8IXH7), the log2 fold change in experiment [1] is -0.035; in experiment [2], 0.023; in experiment [3], 0.018; in experiment [4], 0.003; in experiment [5], 0.025.
As to NFKBIB (UniProt Q15653), the log2 fold change in experiment [1] is 0.068; in experiment [2], 0; in experiment [3], 0.014; in experiment [4] it was 0.055; in experiment [5], -0.185.
In the case of NR2C2 isoform 2 (UniProt P49116), the log2 fold change in experiment [1] is -0.078; in experiment [2], -0.08; in experiment [3], -0.04; in experiment [4] it was 0.243; in experiment [5] it was 0.047.
For N6AMT1 (UniProt Q9Y5N5), in that order: -0.046, -0.086, -0.046, -0.011 and 0.052.
For the target MSH3 (UniProt P20585), the log2 fold change in experiment [1] was 0.018; in experiment [2] it was 0.014; in experiment [3] it was 0.039; in experiment [4] it was -0.008; in experiment [5], 0.04.
With NFATC2 (UniProt Q13469), the log2 fold change was 0.027 in experiment [1]; 0.073 in experiment [2]; 0.064 in experiment [3]; 0.031 in experiment [4]; -0.1 in experiment [5].
Take PARP14 (UniProt Q460N5): the log2 fold change in experiment [1] was 0.021; in experiment [2], -0.003; in experiment [3], 0.063; in experiment [4] it was -0.028; in experiment [5], -0.045.
Take NOC2L (UniProt Q9Y3T9): the log2 fold change is 0.004 in experiment [1]; -0.019 in experiment [2]; 0.009 in experiment [3]; 0.324 (active) in experiment [4]; -0.012 in experiment [5].
The matching figures for NUDT4 (UniProt Q9NZJ9): 0.037, -0.025, 0.004, 0.075 and 0.242.
In the case of NUP188 (UniProt Q5SRE5), the log2 fold change in experiment [1] was -0.044; in experiment [2], -0.009; in experiment [3], 0; in experiment [4] it was -0.001; in experiment [5], 0.016.
Turning to NSUN2 (UniProt Q08J23), the log2 fold change in experiment [1] was -0.016; in experiment [2], 0.011; in experiment [3], -0.009; in experiment [4] it was 0.021; in experiment [5] it was 0.019.
NIFK (UniProt Q9BYG3): the log2 fold change is 0.065 in experiment [1]; 0.07 in experiment [2]; 0.015 in experiment [3]; 0.056 in experiment [4]; 0.047 in experiment [5].
Take PAN2 isoform 2 (UniProt Q504Q3): the log2 fold change in experiment [1] was -0.108; in experiment [2], 0.086; in experiment [3] it was -0.004; in experiment [4], -0.044; in experiment [5] it was 0.007.
Turning to MYCBP (UniProt Q99417), the log2 fold change in experiment [1] is 0.043; in experiment [2] it was -0.087; in experiment [3], -0.013; in experiment [4] it was -0.022; in experiment [5], -0.27.
On to NADK2 (UniProt Q4G0N4), for which the log2 fold change in experiment [1] is 0.057; in experiment [2], 0.007; in experiment [3] it was -0.006; in experiment [4], 0.045; in experiment [5], -0.012.
For NOSIP (UniProt Q9Y314), in that order: 0.018, -0.005, -0.018, 0.019 and 0.012.
As to MSH2 (UniProt P43246), the log2 fold change in experiment [1] was 0.018; in experiment [2], -0.006; in experiment [3], 0.028; in experiment [4] it was 0.001; in experiment [5] it was 0.065.
On to NARS2 (UniProt Q96I59), for which the log2 fold change in experiment [1] is 0.013; in experiment [2] it was 0.024; in experiment [3] it was 0.092; in experiment [4], 0.053; in experiment [5], -0.05.
